Reference: PubChem BioAssay AID463173 (ICCB-Longwood Screening Facility, Harvard Medical School, 2010)
The whole screen tested about 52,000 compounds, of which about 4,300 (8.3%) were called active. The full list was thinned out, with actives kept by preference. Values without a mark were called inactive. Rule as the data show it: active = survival mostly below about 52% (no sharp cut-off); inactive = mostly above about 56%.

What follows are compounds tested on DeltatarO mutant (assay: S. aureus survival, RN4220 and DeltatarO strains – OD600, teichoic acid synthesis inhibitors, primary screen (AID 463173)). Settings: S. aureus RN4220 wild type/DeltatarO growth, OD600, 18 h, active compounds read low, screened at 18.75 µg/mL (by protocol).

| Structure (SMILES) | survival |
| --- | --- |
| COC(=O)CSc1ncc2c(n1)-c1ccccc1N(Cc1ccc(Cl)cc1)S2(=O)=O | 69% |
| Cc1c(Cl)ccc2sc(N3CCN(C(=O)c4ccco4)CC3)nc12 | 69% |
| CCOc1ccc(CNC(=O)c2ccc3c(c2)c(C)c(C)n3Cc2ccc(Cl)cc2)cc1 | 67% |
| CCc1ccc(NC(=O)C2CCN(S(=O)(=O)c3cccc(-c4noc(C)n4)c3)CC2)cc1 | 77% |
| O=C(NC1(C(F)(F)F)NC(=O)N(CCc2ccccc2)C1=O)c1ccccc1F (configuration not stated) | 76% |
| COc1ccc(NC(=O)c2nnn(Cc3ccc(Br)cc3F)c2N)c(OC)c1 | 68% |
| Cc1ccccc1NC(=O)Nc1csc2c1CCCC2 | 29% (active) |
| COc1ccc(C)cc1NC(=O)CC1NCCNC1=O (configuration not stated) | 76% (active) |
| COc1ccccc1CNC(=O)CCS(=O)(=O)c1ccc2c(c1)CC(C)N2C(=O)C1CC1 (configuration not stated) | 8% (active) |
| O=C(CSc1nc2ccsc2c(=O)n1Cc1ccccc1F)NCc1ccccc1 | 122% |
| CCC(C)NC(=O)c1cc2c(Cl)nc3ccc(C)cc3c2s1 (configuration not stated) | 65% |
| N#Cc1c(N)nc(SCc2ccccc2)c(C#N)c1-c1cccs1 | 49% |
| Cn1c(=O)[nH]c(=O)c2[nH]c(NCCO)nc21 | 80% |
| CCOc1cccc(C(=O)N(Cc2ccc(CC)cc2)C2CCS(=O)(=O)C2)c1 (configuration not stated) | 149% |
| Cc1cc(C)nc(SCCC(=O)N(C)C)n1 | 84% |
| O=C1CC(C(=O)NCc2ccccc2)N=C(N2CCCCC2)N1 (configuration not stated) | 97% |
| COc1ccc(CCC(=O)NC2CC(=O)N(c3cccc(F)c3)C2)cc1 (configuration not stated) | 113% |
| O=C(NC1CCCCC1)c1ccc2c(c1)N(Cc1cccc(Cl)c1)C(=O)c1ccccc1S2=O (configuration not stated) | 101% |
| COCCNc1oc(-c2ccc(COc3ccc(OC)cc3)o2)nc1C#N | 79% |

| Structure (SMILES) | survival |
| --- | --- |
| Cc1cc(N2CCN(c3ccc(F)cc3)CC2)n2cnnc2n1 | 79% |
| CCc1cccc(NC(=O)COc2cc(=O)n(CC)c3ccccc23)c1 | 115% |
| Cc1ccccc1-c1nnc(SCC(=O)N(C)c2ccccc2)o1 | 79% |
| CCc1ccc(-n2nc(C)c3c(C(=O)Nc4cc(OC)cc(OC)c4)cc(C)nc32)cc1 | 102% |
| COCCn1c(C)cc(O)c(C(c2ccccc2Cl)N2CCN(c3ccccc3)CC2)c1=O (configuration not stated) | 87% |
| COc1ccc(Br)cc1CNC(=O)C(C)n1nc(C)n2c(cc3occc32)c1=O (configuration not stated) | 46% (active) |
| COc1ccc(CCNC(=O)c2nc(SCc3ccc(C)cc3)ncc2Cl)cc1OC | 65% |
| CCOC(=O)C1CCN(c2cc3c(cc2NC(=O)c2ccc(Cl)cc2)n(C)c(=O)n3C)CC1 | 93% |
| COc1ccc(CCNC(=O)CCCCn2c(=O)c3ccccc3n(Cc3ccccc3C)c2=O)cc1OC | 95% |
| COc1cccc(CNC(=O)c2cc3c(-c4ccccc4F)nn(C)c3s2)c1 | 59% |
| CCCc1cc(=O)[nH]c(SCc2nc(-c3ccccc3)no2)n1 | 0% (active) |
| Cc1cc(C)cc(-n2cnc3cc(C(=O)NC4CCCCCC4)ccc32)c1 | 95% |
| COc1ccccc1CNC(=O)CSc1ncc2c(n1)-c1ccc(Cl)cc1N(Cc1ccccc1)S2(=O)=O | 32% (active) |
| CCOc1ccccc1-c1nc(C(N)=O)c2c(n1)n(-c1ccc3c(c1)OCO3)c(=O)n2C | 79% |
| Cc1ccc2nc(C)cc(C(=O)O)c2c1 | 99% |
| CC(C)c1ccc2oc(-c3cc(NC(=O)c4cccnc4)ccc3Cl)nc2c1 | -2% (active) |
| O=C(O)c1cccc(Nc2ncnc3ccc(Br)cc23)c1 | 119% |
| CCCOc1ccccc1C(=O)Nc1ccc(-c2nc3ccc(C)cc3s2)cc1 | 29% (active) |
| O=C(NCCc1ccccc1)C(=O)NCC(c1ccco1)S(=O)(=O)c1cccs1 (configuration not stated) | 94% |

| Structure (SMILES) | survival |
| --- | --- |
| COc1ccc(C2=CC(c3ccccc3Cl)n3nc(-c4ccc(C)cc4)nc3N2)cc1 (configuration not stated) | 91% |
| CCOC(=O)c1ccccc1NC(=O)CCc1c(C)nc2ncnn2c1C | 87% |
| COc1ccccc1CNC(=O)c1ccc2c(c1)N(Cc1cccc(Cl)c1)C(=O)c1ccccc1S2(=O)=O | 37% (active) |
| N#Cc1ccccc1CSc1nc(N)cc(N)n1 | 106% |
| COc1ccc(OCC(=O)Nc2ccc3oc(-c4ccncc4)nc3c2)cc1 | 87% |
| COc1cccc(CNC(=O)CSc2n[nH]c(-c3ccccc3Cl)n2)c1 | 60% |
| CCc1ccc(C2C(C(=O)Nc3ccccc3OC)=C(C)Nc3nc(SCc4ccccc4)nn32)cc1 (configuration not stated) | 76% |
| Cc1ccc(C)c(NC(=O)CSc2ncc(S(=O)(=O)c3ccc(C)c(Cl)c3)c(=O)[nH]2)c1 | 66% |
| O=C(O)CCC(=O)Nc1sc2c(c1C(=O)Nc1ccccc1)CCCCC2 | 92% |
| COc1ccc(CNC(=O)c2cc3ccccn3n2)cc1OC | 79% |
| Cc1cc(C)c(NC(=O)Nc2csc3c2CCCC3)c(C)c1 | 78% |
| Cc1ccc(CCNC(=O)c2cn(C)c3ccc(S(=O)(=O)N4CCC(C)CC4)cc3c2=O)cc1 | 72% |
| Nc1nn(-c2ccccc2)nc1NC=O | 95% |
| O=C(Nc1c(C(=O)Nc2ccc(F)cc2)oc2ccccc12)c1ccccc1F | 40% (active) |
| CCOC(=O)c1cc2c(ccn2-c2ccc(F)cc2)n1CC(=O)N1C(C)CCCC1C (configuration not stated) | 103% |
| COC(=O)c1ccccc1NC(=O)Cn1c(=O)n(CCCCC(=O)NCc2ccc3c(c2)OCO3)c(=O)c2ccccc21 | 67% |
| COc1cc(OC)c(NC(=O)CCc2nc(C3=CCN(Cc4cccc(Cl)c4)CC3)no2)cc1Cl | 75% |
| COC(=O)c1ccc(NC(=O)CSc2nc(C)cc(C)c2C(=O)Nc2ccccc2)cc1 | 44% |
| O=C(CCN1C(=O)CSC1=O)Nc1ccccc1 | 114% |
